Most compounds without a hit are left out; they make up all but 2.7% or so of the library.
KDM5B inh: Primary screen for KDM5B Histone Demethylases FDH-coupled qHTS | Lysine-specific demethylase 5B (Homo sapiens), Q9UGL1 | KDM5B demethylase, FDH-coupled NADH fluorescence (FDH is formaldehyde dehydrogenase) | Potency, µM (highest dose often 57.7 µM), most hits filed as inhibitors | actives 2.6% (n = 220,000) | AID 1347165, 2019; active = well fitted inhibition curve with a large enough effect; inconclusive = small, poorly fitted or top-dose-only effect; inactive = no such curve, though single readings can be large or run the other way; also: potency is read from the fitted curve at half-maximal effect; 0% is about no effect; nearly all actives have a fitted effect of over 70% in size
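Compound dilutions met 200 nM (final) KDM5BΔAP for 10 min at room temperature before substrate addition. The substrate mix held 12.5 µM H3K4me3 with cofactors 25 µM α-ketoglutarate and 50 µM Fe²⁺. NADH signal gain over 30 min defined activity.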
IP6K1 inhibitor: Primary qHTS assay for small molecule inhibitors of Inositol hexaphosphate kinase 1 (IP6K1); Inositol hexakisphosphate kinase 1 (Homo sapiens), Q92551; IP6K1 kinase, ADP-Glo luminescence, 2 h; active compounds read low; activity change, % (series mostly up to about 58 µM); actives 0.81% (n = 140,000); AID 1645851, 2021; in the data active = activity change below about -25%; also: % is scaled to controls: 0 for no effect and ±100 for the full control effect
Target sequence (Q92551 whole entry, looked up): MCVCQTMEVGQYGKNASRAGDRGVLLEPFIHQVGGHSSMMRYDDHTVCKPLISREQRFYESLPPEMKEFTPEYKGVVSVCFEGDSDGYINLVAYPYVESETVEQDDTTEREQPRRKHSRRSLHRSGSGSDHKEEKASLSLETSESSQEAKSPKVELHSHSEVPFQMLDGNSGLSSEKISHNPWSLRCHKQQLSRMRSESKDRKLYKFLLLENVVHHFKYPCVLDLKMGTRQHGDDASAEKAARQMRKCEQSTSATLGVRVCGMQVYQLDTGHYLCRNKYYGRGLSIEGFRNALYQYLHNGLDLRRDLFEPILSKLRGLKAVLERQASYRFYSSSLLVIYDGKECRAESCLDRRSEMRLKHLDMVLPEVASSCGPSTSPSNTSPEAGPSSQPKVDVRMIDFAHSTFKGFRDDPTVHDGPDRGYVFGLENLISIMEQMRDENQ
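ADP-Glo luminescence measures ADP made by human IP6K1 during a 2 h RT reaction with ATP/IP6 (mix at 1.3 mM/130 uM); top library doses 57.5 and 19.1 uM final.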
Active calls of the source: *; i = inactive; ? = inconclusive; / = no result given.

SMILES | KDM5B inh | IP6K1 inhibitor
Cc1ccc(Nc2ccnc(N3CCC(NC(=O)c4ccccc4C)CC3)n2)cc1 | / | 4
COCCNC(=O)c1cc(-c2ccccc2F)cc2c1OCCN2Cc1cccnc1 | 32µM* | -15
CCOc1ccc(S(=O)(=O)N2CCN(Cc3ncc(-c4ccc(F)cc4)o3)CC2)cc1 | i | /
Cc1ccc(-c2ccc3nnc(CNC(=O)c4ccn[nH]4)n3n2)cc1 | 28µM* | 9
COC(=O)[C@@H]1Cc2c([nH]c3ccccc23)[C@H]2C[C@@H](NCCNC(C)=O)C[C@@H](c3ccc(C(C)C)cc3)N21 | ? | -4
CN(C)CCNC(=O)c1nc2nc(-c3ccccc3)c(-c3ccccc3F)cc2n1C | i | 8
COc1ccccc1-c1nccc2c(=O)cc(-c3ccccn3)oc12 | ? | -17
CC(C)NC(=O)c1cc(-c2ccc(Cl)cc2Cl)nc2c1cnn2C | 89µM* | -4
Cn1nccc1OCc1cn2c(=O)n(C)cc(-c3ccc(O)c(F)c3)c2n1 | ? | -11
CN1CCc2c([nH]c3ccccc23)C12CCN(C(=O)c1cccnc1)CC2 | i | -2
O=C(NC1CCCCCC1)c1ccc2oc(-c3ccncc3)nc2c1 | / | 4
O=S(=O)(Nc1nc2ccccc2nc1NC1CCCCC1)c1ccc(F)cc1 | i | /
O=C(c1ccccc1)N1CCC2(C1)C(=O)Nc1ccccc12 (stereo not given) | i | -7
COc1ccc(C(CC(=O)N(C)C)c2ccccc2)cc1 (stereo not given) | i | 15
O=C(Nc1ccnn1C1CCN(Cc2ccc(-c3ccccc3)cc2)CC1)C1CC1 | i | -1
COc1ncccc1-c1cnc2[nH]cc(CC(=O)Nc3cccc(Cl)c3)c2c1 | 32µM* | 28
COc1ccccc1C(=O)N1c2ncnn2C2(CCCCC2)[C@@H]2CCCC[C@@H]21 | i | -15
O=C(Cc1ccc(F)cc1)NC1CCN(c2nc3ncccc3o2)CC1 | 28µM* | -6
CC(C)c1ccc(NC(=O)Cn2cc(S(=O)(=O)Cc3cccc(Cl)c3)c3ccccc32)cc1 | i | 3
O=C(c1cccnc1N1CC2CC(C1)[C@H]1CCCC(=O)N1C2)N1CC=C(c2ccccc2)CC1 (stereo not given in full) | 32µM* | 5
O=C1COc2ccc(-c3ccc(F)cc3)nc2CN1Cc1ccccc1F | i | -14
O=C1CCC2(CCCN(c3ncc(Cl)cc3F)C2)CN1Cc1cccnc1 (stereo not given) | 28µM* | 1
COC(=O)c1ccn(Cc2c(Cl)cccc2Cl)n1 | i | /
Cc1nn(-c2ccccc2)c2c1C(C(C)C)N(C1CCN(C(=O)N3CCOCC3)C1)C2=O (stereo not given) | / | -3
COCCNC(=O)c1cc(-c2ccc(OC)cc2)nc2onc(C3CCCN3)c12 (stereo not given) | ? | -3
SMILES | KDM5B inh | IP6K1 inhibitor
COc1ccccc1-c1cc(C(=O)NCc2cccnc2)c2cnn(C)c2n1 | ? | 0
COc1ccc(NC(=O)C2(C)CN(C)Cc3ccc(NCc4ccccc4)nc32)cc1 (stereo not given) | 32µM* | 5
Cc1ccccc1-c1cnc2[nH]cc(CC(=O)Nc3ccccc3)c2c1 | 35µM* | 8
Cc1nn(CC(=O)O)c(=O)c2nc(-c3ccccc3)sc12 | 32µM* | -13
COC[C@@H]1CN(c2cnccn2)C[C@H]1C(=O)NCc1c(C)n[nH]c1C | 20µM* | 13
O=C(c1cccc(Cl)c1)N1CCC2(CC1)CCN(Cc1cccs1)c1ccccc1O2 | ? | 7
Cc1ccccc1-c1nnn(CCC(=O)Nc2sc3c(c2C#N)CCCC3)n1 | i | /
O=C([C@@H]1C[C@H](Oc2ccccc2)CN1C(=O)c1cc2ccccc2[nH]1)N1CCCC1 | 25µM* | 32
Cc1noc(-c2ccccc2Cl)c1C(=O)NCCC(c1ccccc1)c1ccccc1 | ? | 4
CC1(COc2ccccc2)COc2ccc(C(=O)Nc3ccccc3)cc2N1 (stereo not given) | ? | 16
CC(=O)Nc1cc(-c2cn(C)c(=O)n3cc(CN4CC[S+](=O)([O-])CC4)nc23)ccn1 | 35µM* | -13
CN(C)C1(CNC(=O)Cc2cccs2)CCCCC1 | i | /
CN1CC[C@H](c2nnc(-c3ccccc3)o2)C1 | ? | -2
CC(NC(=O)CC12CC3CC(CC(C3)C1)C2)C1CC2CCC1C2 (stereo not given) | i | /

Assay outcomes (PubChem)
